The source of these data is PubChem BioAssay (NCI).

Molecules are shown by their SMILES. This is part of a sample that, as a whole, favours compounds with a hit. Of some 83,000 tested, about 20% had one in any assay.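 Assay: single dose, 48 h. Readout: percent growth (0 = no net growth; negative = cell death). Active: <10.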 Values without a mark were called inactive. The source made the active and inactive calls.

Among the test systems are SR leukemia; RPMI-8226 leukemia; OVCAR-8 ovarian; OVCAR-5 ovarian; OVCAR-4 ovarian; SK-OV-3 ovarian; IGROV1 ovarian; OVCAR-3 ovarian; HS 578T breast; NCI/ADR-RES ovarian; T-47D breast; BT-549 breast; MDA-MB-435 melanoma; SW-620 colon; MCF7 breast; HCT-116 colon; HCC-2998 colon; KM12 colon; MDA-MB-468 breast.
Holding throughout (experiment): NCI-60 one-dose screen, 48 h (100 = growth as untreated, 0 = no growth, -100 = all killed)
Settings in all cases: 10 µM unless noted

As for `N/C(=N\c1nc2ccccc2s1)NC(=O)Nc1ccccc1Br`, the growth in the assay with SR leukemia is 12.1%; with RPMI-8226 leukemia, -0.145% (active); with OVCAR-8 ovarian, -55.7% (active); in the assay on OVCAR-5 ovarian, -17% (active); with OVCAR-4 ovarian, -59.1% (active); in the assay with SK-OV-3 ovarian it was -6.97% (active). Further, the growth is 11.5% in the assay with IGROV1 ovarian; -72.3% (active) in the assay on OVCAR-3 ovarian; -5.34% (active) in the assay with HS 578T breast; -57.1% (active) in the assay on NCI/ADR-RES ovarian; 45.3% in the assay with T-47D breast; -7.4% (active) in the assay on BT-549 breast. The growth is -63.9% (active) in the assay on MDA-MB-435 melanoma; 5.64% (active) with SW-620 colon; 8.24% (active) in the assay on MCF7 breast; -51.4% (active) with HCT-116 colon; -21% (active) with HCC-2998 colon; -48.2% (active) in the assay with KM12 colon.

As to `Cn1cc(-c2nc(N)nnc2-c2c[nH]c3ccc(Br)cc23)c2cccnc21`, the growth is 29.1% in the assay with SR leukemia; 45% with RPMI-8226 leukemia; 47.9% in the assay on OVCAR-8 ovarian; 80.3% in the assay with OVCAR-5 ovarian; 71.1% with OVCAR-4 ovarian; 61.8% in the assay on SK-OV-3 ovarian. Moreover, the growth was 46.2% in the assay on IGROV1 ovarian; 29.2% with OVCAR-3 ovarian; 33.9% in the assay on HS 578T breast; 78.7% with NCI/ADR-RES ovarian; 62.5% in the assay with T-47D breast; 33.9% in the assay on BT-549 breast. For the same compound, the growth with MDA-MB-435 melanoma was 12%; with SW-620 colon, 39.9%; with MCF7 breast it was 21.4%; with HCT-116 colon it was 21.2%; in the assay on HCC-2998 colon, 77%; with KM12 colon, 33.9%.

On to `N/C(=N\N=C\c1ccc([N+](=O)[O-])cc1)c1c(N)nc(=S)[nH]c1-c1ccc(Cl)cc1Cl`, for which the growth is 76.9% with SR leukemia; 97.3% in the assay on RPMI-8226 leukemia; 98.4% in the assay on OVCAR-8 ovarian; 111% in the assay with OVCAR-5 ovarian; 111% in the assay on OVCAR-4 ovarian; 89.1% in the assay with SK-OV-3 ovarian. Moreover, the growth was 94.9% in the assay on IGROV1 ovarian; 110% with OVCAR-3 ovarian; 87.1% with HS 578T breast; 105% with NCI/ADR-RES ovarian; 95.3% with T-47D breast; 75.6% in the assay with BT-549 breast. The growth in the assay on MDA-MB-435 melanoma was 108%; in the assay with SW-620 colon, 108%; with MCF7 breast, 88.2%; in the assay with HCT-116 colon it was 85.2%; in the assay with HCC-2998 colon, 106%; with KM12 colon, 108%. Further, the growth in the assay with MDA-MB-468 breast was 90.8%.

For the compound `O=C(Nc1cccc(-n2cnc3cc(-c4ccc(O)cc4)ccc32)c1)C1CC1`, the growth in the assay with SR leukemia is 21.6%; with RPMI-8226 leukemia, 25.5%; with OVCAR-8 ovarian, 17.9%; in the assay with OVCAR-5 ovarian it was 41.2%; in the assay on OVCAR-4 ovarian it was 49.6%; in the assay on SK-OV-3 ovarian, 35.5%. Also, the growth in the assay with IGROV1 ovarian was 28.2%; in the assay on OVCAR-3 ovarian it was -2.16% (active); with HS 578T breast, 9.4% (active); in the assay with NCI/ADR-RES ovarian it was 24.8%; in the assay on T-47D breast it was 30.6%; with BT-549 breast it was 30.8%. Besides, the growth in the assay with MDA-MB-435 melanoma was -4.17% (active); with SW-620 colon it was 38.2%; in the assay on MCF7 breast it was 24.9%; in the assay with HCT-116 colon, 9.12% (active); in the assay with HCC-2998 colon it was 28.4%; with KM12 colon it was 0.14% (active). For the same compound, the growth with MDA-MB-468 breast is 21%.

On to `COc1ccc2[nH]c(O)c(N=NC(=O)Cn3c(-c4ccccc4)nc4cc(C)ccc43)c2c1`, for which the growth was 1.82% (active) in the assay with SR leukemia; 10.7% in the assay on RPMI-8226 leukemia; 1.93% (active) in the assay on OVCAR-8 ovarian; 62.8% in the assay on OVCAR-5 ovarian; 45.3% with OVCAR-4 ovarian; 89.9% in the assay with SK-OV-3 ovarian. Further, the growth in the assay on IGROV1 ovarian was 51.9%; in the assay on OVCAR-3 ovarian, 37.3%; with HS 578T breast it was 25.6%; in the assay on NCI/ADR-RES ovarian it was -5.85% (active); with T-47D breast, 30.3%; in the assay on BT-549 breast, -61.7% (active). Besides, the growth with MDA-MB-435 melanoma was 43.7%; in the assay with SW-620 colon it was 47.2%; in the assay on MCF7 breast it was 33%; with HCT-116 colon, -72.7% (active); in the assay on HCC-2998 colon, 18.9%; in the assay with KM12 colon, 47.3%.

Consider `O=C1CC(Sc2n[nH]c(-c3ccncc3)n2)C(=O)N1c1ccc(Br)cc1` (stereo not drawn), for which the growth in the assay with SR leukemia was 97.4%; in the assay with RPMI-8226 leukemia, 94.1%; with OVCAR-8 ovarian, 105%; in the assay on OVCAR-5 ovarian it was 105%; with OVCAR-4 ovarian it was 110%; in the assay on SK-OV-3 ovarian, 108%. Further, the growth in the assay with IGROV1 ovarian was 112%; in the assay with OVCAR-3 ovarian, 114%; with HS 578T breast, 111%; with NCI/ADR-RES ovarian it was 111%; in the assay on T-47D breast, 94.5%; in the assay with BT-549 breast, 122%. In addition, the growth in the assay on MDA-MB-435 melanoma was 104%; in the assay on SW-620 colon it was 101%; in the assay with MCF7 breast, 99.8%; with HCT-116 colon, 105%; with HCC-2998 colon, 110%; in the assay on KM12 colon, 109%. Further, in the assay with MDA-MB-468 breast, the growth was 99.3%.

With `O=C(CSc1nc2ccccc2c(=O)[nH]1)NCCN1CCCCC1`, the growth was 90.9% in the assay with SR leukemia; 100% in the assay on RPMI-8226 leukemia; 97.7% in the assay on OVCAR-8 ovarian; 94.2% with OVCAR-5 ovarian; 98.8% with OVCAR-4 ovarian; 107% with SK-OV-3 ovarian. Moreover, the growth in the assay on IGROV1 ovarian is 104%; in the assay on OVCAR-3 ovarian it was 105%; in the assay on HS 578T breast, 94.1%; in the assay on NCI/ADR-RES ovarian, 102%; in the assay with T-47D breast, 100%; in the assay on BT-549 breast, 104%. Besides, the growth in the assay with MDA-MB-435 melanoma is 95.1%; in the assay on SW-620 colon, 97%; in the assay with MCF7 breast, 90.8%; in the assay on HCT-116 colon, 104%; in the assay with HCC-2998 colon it was 108%; with KM12 colon it was 98.3%. For the same compound, in the assay on MDA-MB-468 breast, the growth was 96.9%.

In the case of `COc1ccc(CCC2c3c(cc4c(c3OC)OCO4)CCN2C)cc1` (stereo not drawn), the growth in the assay with SR leukemia was -18.2% (active); in the assay with RPMI-8226 leukemia, -28.5% (active); in the assay on OVCAR-8 ovarian it was -41.7% (active); in the assay on OVCAR-5 ovarian it was -16.5% (active); in the assay on OVCAR-4 ovarian it was 9.34% (active); with SK-OV-3 ovarian, -37.6% (active). Further, the growth with IGROV1 ovarian is -52.4% (active); in the assay with OVCAR-3 ovarian it was -21.2% (active); in the assay on HS 578T breast it was 11%; in the assay with NCI/ADR-RES ovarian, -54.5% (active); in the assay with T-47D breast, -43.1% (active); in the assay with BT-549 breast, -69.9% (active). Besides, the growth in the assay with MDA-MB-435 melanoma is -66.2% (active); in the assay on SW-620 colon it was -78.1% (active); with MCF7 breast, -82.3% (active); in the assay with HCT-116 colon it was -58.3% (active); with HCC-2998 colon, -78.8% (active); with KM12 colon, -37.3% (active).
